Hits are enriched below; roughly 18% of the tested compounds scored in any of these assays.
DT40 TDP1 CPT = growth inhibition of DT40 Tdp1-/-;hTDP1 cells with camptothecin (screen for TDP1 inhibitors) | chicken DT40 Tdp1-/-;hTDP1 cells + 20 nM CPT, ATP luminescence, 48 h | AID 686979 | Potency, µM (top dose mostly 46.2 µM), for the others: at the top dose activity change, negative = growth inhibition, usual class: inhibitors | 12% of 420,000 active; further: potency means the concentration at half of the fitted maximal effect; nearly all actives have a fitted effect of over 55% in size
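Chicken DT40 Tdp1-/- cells stably complemented with human TDP1 were seeded at 400 cells/well in medium containing 20 nM camptothecin, exposed to pin-transferred compounds, and grown at 37 °C for at least 48 hr. Viability was read as ATP luminescence.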
TDP1 cell noCPT = qHTS for Inhibitors of human tyrosyl-DNA phosphodiesterase 1 (TDP1): qHTS in cells in absence of CPT; DT40 Tdp1-/- hTDP1 cells, no CPT, ATP luminescence, 48 h; Potency, µM (doses to about 46.2 µM), without a hit: top-dose activity change, negative = growth inhibition, hits mostly inhibitors; 15% of 420,000 active; AID 686978, 2013; further: potency means the concentration at half of the fitted maximal effect; nearly all actives have a fitted effect of over 55% in size
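No-CPT arm: Tdp1-/-;hTDP1 DT40 cells (400/well) plus compounds, incubated ≥48 hr at 37 °C. Readout CellTiter-Glo luminescence.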
IL1B secr inh = blocks inflammasome-driven IL-1 beta release; activity change, % at 57.5 µM; AID 743279; 4.7% of 360,000 active; THP-1 LPS/ATP IL-1B secretion, AlphaLISA, 16 h; active compounds read low; in the data active means activity change below about -50%; inconclusive means mostly about -30% to -49%
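Secreted IL-1B measured by AlphaLISA bead assay after 16 h compound exposure of THP-1 cells; compounds (final up to 57.5 uM) added 1 h before LPS (250 ng/mL) and ATP (1.25 mM) stimulation; lower signal means less secretion.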
RORg inh = ROR gamma (mouse) transcription inhibition | AID 2551 | 5.4% of 310,000 active | P51450 | Potency, µM (titrated, usually from 53.6 µM), inactives show at the highest dose activity change, negative = inhibition, actives largely listed as inhibitors | Drosophila S2 Gal4-RORgamma UAS-luciferase reporter, 20 h; further: potency means the concentration at half of the fitted maximal effect; nearly all actives have a fitted effect of over 60% in size
Target sequence (P51450 whole entry, looked up, the tested form may be a part): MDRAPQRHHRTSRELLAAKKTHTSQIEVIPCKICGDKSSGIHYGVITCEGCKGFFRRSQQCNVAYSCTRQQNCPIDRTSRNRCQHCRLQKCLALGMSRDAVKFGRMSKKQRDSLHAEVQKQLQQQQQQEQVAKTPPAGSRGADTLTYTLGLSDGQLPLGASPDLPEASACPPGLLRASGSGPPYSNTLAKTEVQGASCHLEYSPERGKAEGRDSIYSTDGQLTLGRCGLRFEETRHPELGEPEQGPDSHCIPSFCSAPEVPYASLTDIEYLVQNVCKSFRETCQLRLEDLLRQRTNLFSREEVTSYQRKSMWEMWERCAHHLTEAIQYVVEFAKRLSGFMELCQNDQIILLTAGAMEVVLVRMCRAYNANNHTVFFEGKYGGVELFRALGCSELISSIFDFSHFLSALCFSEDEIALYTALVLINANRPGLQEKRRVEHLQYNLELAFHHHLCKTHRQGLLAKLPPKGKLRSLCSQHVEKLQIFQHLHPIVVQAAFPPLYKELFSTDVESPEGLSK
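Luminescence from a UAS-regulated Photinus luciferase reporter in stably transfected Drosophila Schneider cells is measured; decreased signal marks ROR gamma inhibition. Fusion expression is induced by 700 uM copper sulfate for 20 hr.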
VP16 counter = counter-screen for ROR gamma inhibitors: Gal4-VP16 reporter; Drosophila S2 Gal4-VP16 UAS-luciferase, luminescence, 20 h; Potency, µM (titrated, usually from 53.6 µM), for inactives: at the top dose activity, negative = inhibition, actives largely listed as inhibitors; 3.5% of 310,000 active;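 further: Gal4-VP16 expression switched on by copper sulfate through the metallothionein promoter; potency means the concentration at half of the fitted maximal effect; nearly all actives have a fitted effect of over 50% in size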
LDHA block = LDHA (human) enzyme inhibition; purified LDHA, NADH/diaphorase-resazurin fluorescence; active compounds read low; P00338; activity change, % (values are at about 110 or 230 µM); AID 1347041; 0.15% of 480,000 active; in the data active means activity change below about -30%; inconclusive means mostly about -25% to -30%;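 further: plate controls were DMSO wells for no effect and wells without enzyme for full effect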
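Resorufin fluorescence (ex540/em590), read at 0 and 20 min after diaphorase/resazurin addition, reports the NADH left after a 5 min room-temperature reaction of 2 nM human LDH5 with 0.06 mM NADH and 0.2 mM pyruvate.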
* marks the source's active call; other numbers are inactive results; ? = inconclusive; · = no result given; [ ] = dose if it differs, or a comment. Unless noted, the call rests on the fitted dose curve; in most records, active means well fitted curve in the direction sought with a large enough effect; inconclusive means small, poorly fitted or top-dose-only effect, or another doubt; inactive means no such curve, though single readings can be large; an effect the other way counts as inactive or inconclusive. Unless noted, on the % scale 0 is the no-effect control and ±100 the full control effect.

SMILES | DT40 TDP1 CPT | TDP1 cell noCPT | IL1B secr inh | RORg inh | VP16 counter | LDHA block
COc1ccccc1N1CCN(C(=O)c2ccc3c(c2)N(Cc2ccccc2)C(=O)c2ccccc2S3(=O)=O)CC1 | ? | 12µM* | · | · | · | -3
CCOC(=O)C1CCN(C(=O)c2ccc3c(c2)sc2nc(-c4ccc(C)cc4)cn23)CC1 | -27% | ? | · | · | · | -1
COc1cc2cc(/C=C/C(=O)c3ccco3)c(Cl)nc2cc1OC | 4.1µM* | 4.6µM* | 35 | ? | 7.9µM* | -3
CCOC(=O)Cc1ccc(NC(=O)Nc2nnc(N3CCCC(C)C3)s2)cc1 (stereo unspecified) | · | · | · | · | · | -1
O=C(NCc1ccccn1)Nc1ccccc1Cl | -10% | 2% | -28 | 19% | 22% | -13
N#CCCN(Cc1ccccc1)C(=S)NC(=O)c1ccccc1 | 9.2µM* | 9.2µM* | 27 | 0.35µM* | 0.71µM* | 6
CC(C)=CCC/C(C)=C/CNC(=O)C[C@H]1C[C@H](C(=O)N2CCOCC2)[C@@]2(CCC3CCCC3)c3[nH]c4cc(CCC(=O)N(C)C)ccc4c3CCN2C1=O | 5.8µM* | 6.5µM* | ? | · | · | 3
COc1ccc(CNC2CCCC2)c2ccccc12 | · | · | · | · | · | 4
CC(C)C(=O)Nc1ccc([N+](=O)[O-])cc1 | · | · | · | · | · | 6
CC(C)C(NC(=O)Cc1ccccc1)C(=O)N1CCN(c2cccc(Cl)c2)CC1 (stereo unspecified) | 4.6µM* | 3.3µM* | -4 | · | · | 0
CCOC(=O)c1c(C)c(C)n(Cc2cccc(OC)c2OC)c1C | ? | 23µM* | -11 | 5% | 3% | 0
Cc1c(C(=O)OCc2ccccc2)[nH]c2c1C(=O)CC(c1ccco1)C2 (stereo unspecified) | 0.82µM* | 0.92µM* | 0 | -18% | ? | -4
CC1Cc2ccccc2N1C(=O)COc1nc2ccccc2nc1N1CCOCC1 (stereo unspecified) | 7.3µM* | 9.2µM* | -3 | -4% | -12% | -1
O=C(NC(C1CC1)C1CC1)c1cccc(Cl)c1 | · | · | · | · | · | 1
Oc1c(N=NC(=S)Nc2ccccc2F)c2ccccc2n1Cc1ccccc1 | 7.3µM* | 5.8µM* | -8 | 2.8µM* | 3.5µM* | -4
COC(=O)c1cc(OC)c(OC)cc1NCC(=O)Nc1ccc(C)cc1 | -23% | -11% | -52* | 64% | -6% | 3
COc1ccc(-c2nc(C(=O)N3CCCCCC3)nn2-c2ccccc2Cl)cc1 | · | · | · | · | · | 12
O=C(Oc1cccc2cccnc12)c1cccc(-n2cnnn2)c1 | ? | 18µM* | 1 | -12% | -5% | 6
O=C(Cn1cnc2ccccc2c1=O)Nc1ccc2c(c1)OCO2 | 3% | -5% | -5 | 21% | 5% | 3
S=C(NCCCN1CCOCC1)N1CCN(c2nc(-c3ccc(Cl)cc3)cs2)CC1 | 7.3µM* | 4.1µM* | -70* | -16% | 5% | -2
S=C(N/N=C/c1ccccc1)N1CCOCC1 | ? | ? | 24 | 0.4µM* | 2.5µM* | -4
Cc1ccc(NC(=O)Cn2cnc3onc(-c4ccc(F)cc4)c3c2=O)c(Cl)c1 | -22% | -27% | · | · | · | -2
Cc1ccc(-c2cn3c(n2)sc2cc(C(=O)NC4CCCCCC4)ccc23)cc1 | 10µM* | 16µM* | · | · | · | 0
O=C(NCc1ccccn1)c1ccc(Cn2c(=S)[nH]c3ccc(Br)cc3c2=O)cc1 | ? | 6.5µM* | 12 | -2% | -2% | -18
Cc1ccc(NC(=O)Nc2ccc(C(=O)N3CCOCC3)cc2)cc1 | -2% | ? | -10 | -2% | -26% | -3
SMILES | DT40 TDP1 CPT | TDP1 cell noCPT | IL1B secr inh | RORg inh | VP16 counter | LDHA block
O=C(NCc1cccnc1)Nc1ccc(Br)cc1 | 10% | 13% | -13 | 16% | 13% | -3
CCCCNC(=O)c1ccccc1NC(=O)Cn1cnc2c1c(=O)n(C)c(=O)n2C | · | · | · | · | · | -22
Cn1c(/C=C/c2cccc(Br)c2)nc2ccccc2c1=O | 29µM* | ? | 4 | -19% | 8% | 3
CC(C)(C)C(=O)Nc1ccc(C(=O)N/N=C/c2ccccc2OC(=O)c2ccccc2)cc1 | 6.5µM* | 7.3µM* | 96 | 6.3µM* | ? | -2
CC(C)Oc1cccc(C(=O)C2CCCN(C(=O)c3cncs3)C2)c1 (stereo unspecified) | ? | -19% | 26 | 30% | 23% | -7
Cc1ccc(S(=O)(=O)N2CCC(C(=O)Nc3ccc(S(=O)(=O)N4CCCC4)cc3)CC2)cc1 | ? | 15µM* | -9 | · | · | -5
O=C(C1CC=CCC1)N1CCCC(C(F)(F)F)C1 (stereo unspecified) | · | · | · | · | · | 5
COc1cc(-c2noc(C)c2C#CC2(O)CCCCC2)cc(OC)c1OC | ? | 21µM* | ? | 0% | 0% | 1
Cc1ccc(-c2csc3ncnc(Cl)c23)cc1 | -28% | ? | -30 | -11% | 3% | 1
CCCCN1C(=N)N([C@@H](C)CN2CCC[C@H]2CN2C(N)=NC[C@@H]2Cc2ccccc2)C[C@H]1[C@H](C)CC | ? | ? | -17 | · | · | -10
O=C1OCC2=C1C(c1ccc3c(c1)OCO3)Sc1ccccc1N2 (stereo unspecified) | 13µM* | 21µM* | -11 | -23% | 14µM* | -6
O=C(c1ccc[nH]1)N1O[C@@H]2C=C[C@H]1C2 | 2% | -11% | 14 | · | · | 0
COc1cc(NCc2ccccc2)c2ncn(C(C)C)c2c1 | ? | -28% | -29 | · | · | 16
CCc1ccc2c(c1)-c1ccccc1S(=O)(=O)N2CC(=O)N1CCOCC1 | · | · | · | · | · | 9
COc1cc2ccccc2cc1C(=O)Nc1ccc2oc(-c3cccnc3)nc2c1 | · | · | · | · | · | 6
c1cc(C2CC2)[nH]n1 | · | · | · | · | · | -14
CCC(Sc1nc2c(sc3ccccc32)c(=O)n1CCc1ccc(OC)c(OC)c1)C(=O)N(CC)CC (stereo unspecified) | 6.5µM* | 5.8µM* | · | · | · | 4
Cc1ccc(S(=O)(=O)N(C)C[C@@H]2Oc3ncc(C#CCC(C)C)cc3C(=O)N([C@H](C)CO)C[C@H]2C)cc1 | ? | 16µM* | -10 | · | · | -12

Source: PubChem BioAssay (National Center for Advancing Translational Sciences (NCATS))
